Measured values from PubChem BioAssay (NCI).
Values joined by “and” are separate entries in the source; they are usually repeats but may differ in a detail not shown here. Identical values can stand only once. Compounds without any hit were thinned out: in the full panel of roughly 83,000, 20% have a hit.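 Results are percent growth after 48 hours of single-concentration exposure. 100 means growth as in untreated cells, lower positive values show inhibition; negative values down to -100 show cell death.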 A number with no mark means an inactive call. Active and inactive are the calls of the source. Rule for the calls: active = growth percent below 10; inactive = the rest.

Experiments:
Assay in all cases: NCI-60 one-dose screen, 48 h (100 = growth as untreated, 0 = no growth, -100 = all killed)
Details in all cases: 10 µM unless noted
HCT-15 colon = tested on: HCT-15 colon
HT29 colon = tested on: HT29 colon
SNB-75 CNS = tested on: SNB-75 CNS
SNB-19 CNS = tested on: SNB-19 CNS
U251 CNS = tested on: U251 CNS
PC-3 prostate = tested on: PC-3 prostate
SK-MEL-5 melanoma = tested on: SK-MEL-5 melanoma
UACC-62 melanoma = tested on: UACC-62 melanoma
LOX IMVI melanoma = tested on: LOX IMVI melanoma
SK-MEL-28 melanoma = tested on: SK-MEL-28 melanoma
SK-MEL-2 melanoma = tested on: SK-MEL-2 melanoma
EKVX NSCLC = tested on: EKVX NSCLC
SN12C renal = tested on: SN12C renal
UO-31 renal = tested on: UO-31 renal
TK-10 renal = tested on: TK-10 renal
ACHN renal = tested on: ACHN renal
CAKI-1 renal = tested on: CAKI-1 renal
A498 renal = tested on: A498 renal
CCRF-CEM leukemia = tested on: CCRF-CEM leukemia
MOLT-4 leukemia = tested on: MOLT-4 leukemia

Compound | growth (HCT-15 colon) | growth (HT29 colon) | growth (SNB-75 CNS) | growth (SNB-19 CNS) | growth (U251 CNS) | growth (PC-3 prostate) | growth (SK-MEL-5 melanoma) | growth (UACC-62 melanoma) | growth (LOX IMVI melanoma) | growth (SK-MEL-28 melanoma) | growth (SK-MEL-2 melanoma) | growth (EKVX NSCLC) | growth (SN12C renal) | growth (UO-31 renal) | growth (TK-10 renal) | growth (ACHN renal) | growth (CAKI-1 renal) | growth (A498 renal) | growth (CCRF-CEM leukemia) | growth (MOLT-4 leukemia)
COc1cc(NC2CCCCC2O)c2nc(-c3ccc(Cl)cc3)ccc2c1 (stereo not given) | 49.6% and 62.8% | 54.2% and 67.9% | 82% and 103% | 83.4% and 93.6% | 56.8% and 68.8% | 70.1% | 96.6% and 98.1% | 83.7% and 94.7% | 41.4% and 77% | 94.2% and 96.7% | 91.5% and 80.4% | 78.3% and 94.4% | 80.1% and 103% | 71.1% and 86.8% | 82.2% and 125% | 84.4% and 87.5% | 46.9% and 61.3% | 101% | 53.7% and 40.2% | 33.4%
Cc1ccc(-c2nc3nc(-c4ccc(Br)cc4)nc(N4CCCNCC4)c3o2)cc1 | -84.5% (active) | -85.3% (active) | 96.2% | -47.3% (active) | -76.6% (active) | -52% (active) | 92.6% | 101% | -85.1% (active) | 103% | 108% | 114% | -77.4% (active) | 63.4% | 19.9% | -95.4% (active) | -50.5% (active) | 80.5% | -64.4% (active) | -56.8% (active)
CCCCCCNC(=O)Oc1ccc(/C(=C(/CC)Cc2ccccc2)c2ccc(OCCCN(C)C)cc2)cc1 | 14.7% | 18.9% | 68.4% | 88.3% | 60.4% | 73.2% | 87.7% | 94.9% | -15% (active) | 101% | 106% | 89.2% | 87.1% | 59% | 82.2% | 100% | 89.6% | 89.9% | 69.4% | 67.1%
CN1CCN(c2ccc(/C=C/C(=O)c3ccc(O)cc3)cc2)CC1 | 91.1% | 100% | 85.6% | 99.6% | 86.7% | 93.1% | 94.1% | 92.7% | 95.4% | 98.8% | 102% | 83.7% | 94.1% | 85.3% | 122% | 105% | 98.9% | 82.9% | 102% | 95%
COc1cccc(NC(=O)c2sc3nc(C)c(C(O)c4ccccc4)cc3c2N)c1 (stereo not given) | 14.6% | 13.3% | 54.2% | 27.6% | 8.92% (active) | 23.5% | -17.2% (active) | 32% | 36.1% | 64.9% | 37.8% | 47.7% | 18.5% | 48% | 50.8% | 30.9% | 35.1% | -0.498% (active) | 14.3% | 11.8%
O=C(O)c1ccccc1Cc1ccc(F)c2ccccc12 | 108% and 99.4% | 116% and 107% | 93.6% and 77.4% | 101% and 104% | 115% and 104% | 120% and 90.7% | 96.2% and 102% | 101% and 106% | 100% and 98.9% | 105% | 101% and 119% | 107% | 107% and 97.9% | 77.7% and 89.1% | 107% and 109% | 99.3% and 102% | 94.9% and 100% | 99.3% and 97.4% | 98.8% and 96.3% | 93.7% and 107%
N#C/C(=N\Nc1ccc(Cl)cc1)C(=O)Nc1cc(-c2ccccc2)nn1-c1ccccc1 | 9.38% (active) | 34.1% | 62.1% | 30.4% | 23.1% | 6.71% (active) | -31% (active) | 3.27% (active) | 73.5% | 38.6% | 10.5% | 24.4% | 0.137% (active) | 47.1% | 28.6% | 33.9% | 21.5% | 3.5% (active) | 15.3% | 26.1%
CN1CCN(Cc2ccc(NC(=O)c3nc4ccc5[nH]ncc5c4c4c3CCCC4)cc2C(F)(F)F)CC1 | -74.6% (active) | -83.2% (active) | -90% (active) | -88.8% (active) | -91% (active) | -83.5% (active) | -92.6% (active) | -87.5% (active) | -94.9% (active) | -85.8% (active) | -63.5% (active) | 37.2% | -88.7% (active) | -85.9% (active) | -86.7% (active) | -79.4% (active) | -46.6% (active) | 92.9% | -11.1% (active) | -27% (active)
CCN(CC)CCOc1ccccc1C | 107% | 101% | 98.6% | 104% | 108% | 97.3% | 102% | 101% | 104% | 98.3% | 101% | 112% | 98.7% | 95% | 107% | 101% | 102% | 106% | 102% | 103%
CN1C(=O)/C(=C/c2ccc(C(=O)Nc3ncc(Cc4ccccc4Cl)s3)cc2)SC1=S | 42.1% | 69.5% | 69.4% | 83.3% | 89.4% | 77.6% | 62.4% | 18.1% | 45.1% | 74.8% | 101% | 75.6% | 68.6% | 63.5% | 83.6% | 52.1% | 34.1% | 60.7% | 73.7% | 82.1%
COc1c(F)cc(-n2c(C(=O)N3CC(F)C3)cc3cccnc32)cc1F | 98.6% | 104% | 82.2% | 94.2% | 97.7% | 95.3% | 99% | 101% | 84.2% | 122% | 108% | 103% | 97.6% | 74.2% | 99% | 93.2% | 86.3% | 107% | 99.1% | 97.8%
CCOC(=O)c1ccc(Nc2ncnc3c2cnn3-c2cccc(F)c2)cc1 | 102% | 103% | 82.1% | 96.9% | 98% | 97.3% | 101% | 92.6% | 93.2% | 110% | 114% | 97.5% | 95% | 72.1% | 115% | 96.5% | 84.8% | 99% | 95.6% | 99.2%
O=C(c1ccc(Nc2nccc(NCCCNc3ccnc4cc(Cl)ccc34)n2)cc1)N1CCCCC1 | 92.2% | 19.7% | 90.5% | 35% | 23% | 36.5% | 43.7% | 21.4% | -14.3% (active) | 71.8% | 64.5% | 57% | 34.3% | 82.3% | 73.2% | 79.9% | 89.9% | 69.1% | 37.1% | 25.3%
COc1ccc(/C=C2\COc3ccc(O)c(O)c3C2=O)c(OC)c1OC | 1.33% (active) | 44.7% | 37.9% | 28.2% | 14.4% | 36.8% | 35.5% | -56.9% (active) | 0.166% (active) | 58% | 70.3% | 65.7% | 0.808% (active) | -5.7% (active) | 45.1% | 12.5% | 39% | 109% | 3.07% (active) | 1.41% (active)
